{
  "source": "PubChem BioAssay (NCI)",
  "note": "The panel holds about 83,000 compounds, 20% with a hit somewhere; the sample as a whole holds those more often.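 Growth was measured after 48 h exposure to one concentration of compound in 96-well plates. Values under 10 count as active.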 Active and inactive are the calls of the source.",
  "data": [
    {"tested_on": "MALME-3M melanoma", "assay": "NCI-60 one-dose screen, 48 h (100 = growth as untreated, 0 = no growth, -100 = all killed)", "conditions": "10 µM unless noted", "values": [
      {"compound": "COc1ccc2nc(-c3ccc(Cl)cc3)cc(-c3nnc(SCC(=O)Nc4ccc(/C(C)=N\\O)cc4)o3)c2c1", "growth": "15.1% (inactive)"},
      {"compound": "C/C(=C\\c1cnc(C)s1)[C@@H]1C[C@@H]2O[C@@H]2CCC[C@H](C)[C@H](O)[C@@H](C)C(=O)C(C)(C)[C@@H](O)CC(=O)O1", "growth": "54.6% (inactive)"},
      {"compound": "O=C(/C(=C\\c1c(-c2ccccc2)[nH]c2ccccc12)S(=O)(=O)c1ccccc1)c1ccccc1", "growth": "83.3% (inactive)"},
      {"compound": "O=c1[nH]c(-c2cccc(F)c2)cc2cc(F)ccc12", "growth": "73% (inactive)"},
      {"compound": "O=C1CS/C(=N/c2nnc(-c3ccc(O)cc3)s2)N1", "growth": "101% (inactive)"},
      {"compound": "C[C@H](Oc1cc(-c2cnn(C3CCNCC3)c2)cnc1N)c1c(Cl)ccc(F)c1Cl", "growth": "-38% (active)"},
      {"compound": "COCCOCCOCc1n(Cc2ccc3ccccc3n2)c2ccccc2[n+]1Cc1ccc2ccccc2n1", "growth": "5.23% (active)"},
      {"compound": "CCOC(=O)c1cnn(-c2nc(-c3ccc(F)cc3)c(C#N)c(N3CCOCC3)n2)c1N", "growth": "107% (inactive)"},
      {"compound": "CC(=O)c1c(OCC#N)ccc2c(C)cc(=O)oc12", "growth": "116% (inactive)"},
      {"compound": "CN(CCC#N)C(=O)Nc1ccccc1", "growth": "100% (inactive)"},
      {"compound": "C#Cc1ccccc1NC(=O)c1sc2nc3c(cc2c1N)CCCCC3", "growth": "102% (inactive)"},
      {"compound": "COCCOC(=O)COc1ccc(OC)cc1", "growth": "97% (inactive)"},
      {"compound": "C#C[C@@]1(O)[C@@H](CO)O[C@@H](n2cnc3c(-c4ccccc4)ncnc32)[C@@H]1O", "growth": "103% (inactive)"},
      {"compound": "COc1cc(NCC(=O)Nc2cc(Nc3ccc(C)cc3)ncn2)c(Cl)c(OC)c1Cl", "growth": "111% (inactive)"},
      {"compound": "COc1ccc2oc(=O)cc(-c3c(C#N)c(N)n4nc(N)c(C#N)c4c3C#N)c2c1", "growth": "77.4% (inactive)"},
      {"compound": "O=C1NC(SCc2ccc(F)cc2)=N/C1=C/c1cccc(OCc2ccc(Cl)cc2)c1", "growth": "88.1% (inactive)"},
      {"compound": "COc1ccc(Nc2nc(SCC(C)C)nc(-c3ccc(F)cc3)c2C#N)cc1", "growth": "61.9% (inactive)"},
      {"compound": "COC(=O)/C=C1\\SC(=Nc2ccc(F)cc2)N(CCc2c[nH]c3ccccc23)C1=O", "growth": "99.9% (inactive)"},
      {"compound": "Nc1c(C(=O)Nc2ccccc2)sc2nc3c(cc12)CN(C(=O)OCc1ccccc1)CC3", "growth": "52.3% (inactive)"},
      {"compound": "COc1ccc(C2=NN(c3ccc(S(N)(=O)=O)cc3)C(c3ccc(Cl)cc3)C2)c(O)c1", "note": "(configuration not stated)", "growth": "93.5% (inactive)"},
      {"compound": "COc1ccc(C(C)c2cc(OC)c(OC)c(OC)c2)cc1", "note": "(configuration not stated)", "growth": "67.5% (inactive)"},
      {"compound": "COc1ccc(-n2nc(C(=O)NCC(=O)O)nc2-c2ccccc2)cc1", "growth": "92.4% (inactive)"},
      {"compound": "CCOC(=O)C1=C(C)n2nc(CC#N)c(C#N)c2NC1c1ccc(Cl)cc1", "note": "(configuration not stated)", "growth": "87.4% (inactive)"},
      {"compound": "Nc1c(C(=O)Nc2ccccn2)sc2nc3c(cc12)CCCC3", "growth": "62.7% (inactive)"},
      {"compound": "CCN1CCC[C@H]1c1cc(O)c2c(c1OC)C[C@H]1C[C@H]3[C@H](N)C(=O)C(C(N)=O)=C(O)[C@@]3(O)C(=O)C1=C2O", "growth": "-16.5% (active)"},
      {"compound": "Cc1cc(O)cc(O)c1N=NC1=NCCS1", "growth": "94.3% (inactive)"},
      {"compound": "COC(=O)c1cncc(C(=O)Nc2ccc(-n3cnc4ccccc43)cc2)c1", "growth": "124% (inactive)"},
      {"compound": "CNc1cccc2c1C(=O)c1cccc(N)c1C2=O", "growth": "87.4% (inactive)"},
      {"compound": "O=S(=O)(Nc1nccs1)c1ccc(Nc2nc(-c3ccncc3)cs2)cc1", "growth": "113% (inactive)"},
      {"compound": "CN1C(=O)c2cc(Cl)nc3c(NC(=O)c4cccc(Cl)c4)c(Cl)c(NC(=O)c4cccc(Cl)c4)c1c23", "growth": "-56.1% (active)"},
      {"compound": "O=C(O)COc1ccc2c(=O)c3sc4c(=O)c5ccccc5c(=O)c4c3c(=O)c2c1", "growth": "-75.4% (active)"},
      {"compound": "O=C(Nc1nc(-c2ccccc2)cs1)c1cc(-c2ccc(Br)cc2)nc2ccccc12", "growth": "112% (inactive)"},
      {"compound": "Cc1cc(Nc2nc(SCc3ccc(C(=O)Nc4ccc(F)cc4N)cc3)nn3cccc23)n[nH]1", "growth": "53.7% (inactive)"},
      {"compound": "O=C1NCc2ccc3c(-c4cccc(Cl)c4)c[nH]c3c21", "growth": "65.9% (inactive)"},
      {"compound": "O=C(CN1N=C(c2ccc(F)cc2)CCC1=O)Nc1nccs1", "growth": "105% (inactive)"},
      {"compound": "O=C1Nc2ccc(Cl)cc2/C1=N/c1nc(-c2ccc(F)cc2)cs1", "growth": "53.6% (inactive)"},
      {"compound": "OCCNc1nc(NCCO)nc(Nc2ccc(C3=NN(c4cc(Cl)cc(Cl)c4)C(c4ccc(Cl)cc4)C3)cc2)n1", "note": "(configuration not stated)", "growth": "-43.7% (active)"}
    ]}
  ]
}
